Screens (PubChem BioAssay)
Shown are actives, neighbours in structure and some others; about 3.5% of the full set was active somewhere.
TEAD-YAP inh: TEAD-YAP interaction inhibition; 640,000 tested, 1.4% active; AID 1259422; inhibition, % at 9.12 µM; HEK-TIYL cells, TEAD-Gal4/YAP UAS-luciferase luminescence; in the data active = inhibition above about 32%;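 note: 0% = median of test compound wells and 100% = reference inhibitor wells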
MITF inh: human MITF inhibition, primary screen. AlphaScreen MITF homodimerization, bead proximity signal. inhibition, % at 2.6 µM. 650,000 tested, 0.91% active. AID 1259374; in the data active = inhibition above about 50%;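 note: 0% = vehicle wells with protein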
GPR151 ag: activators of human GPR151. Q8TDV0. PathHunter beta-arrestin GPR151 cells, luminescence. activation, % at 11.2 µM. 650,000 tested, 1% active. AID 1508602; in the data active = activation above about 4.9%;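 note: 0% = median of compound wells and 100% = cells with positive control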
FBW7 activator: activators of human E3 ligase FBW7; 650,000 tested, 0.13% active; Q969H0; normalized activity (activation), % at 26.1 µM; AID 1259310; AlphaScreen FBW7–phospho-cyclin E peptide binding, activator screen; in the data active = normalized activity above about 1.9%;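 note: purified mutant Fbw7 with reduced substrate affinity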
Target sequence (Q969H0 whole entry, looked up): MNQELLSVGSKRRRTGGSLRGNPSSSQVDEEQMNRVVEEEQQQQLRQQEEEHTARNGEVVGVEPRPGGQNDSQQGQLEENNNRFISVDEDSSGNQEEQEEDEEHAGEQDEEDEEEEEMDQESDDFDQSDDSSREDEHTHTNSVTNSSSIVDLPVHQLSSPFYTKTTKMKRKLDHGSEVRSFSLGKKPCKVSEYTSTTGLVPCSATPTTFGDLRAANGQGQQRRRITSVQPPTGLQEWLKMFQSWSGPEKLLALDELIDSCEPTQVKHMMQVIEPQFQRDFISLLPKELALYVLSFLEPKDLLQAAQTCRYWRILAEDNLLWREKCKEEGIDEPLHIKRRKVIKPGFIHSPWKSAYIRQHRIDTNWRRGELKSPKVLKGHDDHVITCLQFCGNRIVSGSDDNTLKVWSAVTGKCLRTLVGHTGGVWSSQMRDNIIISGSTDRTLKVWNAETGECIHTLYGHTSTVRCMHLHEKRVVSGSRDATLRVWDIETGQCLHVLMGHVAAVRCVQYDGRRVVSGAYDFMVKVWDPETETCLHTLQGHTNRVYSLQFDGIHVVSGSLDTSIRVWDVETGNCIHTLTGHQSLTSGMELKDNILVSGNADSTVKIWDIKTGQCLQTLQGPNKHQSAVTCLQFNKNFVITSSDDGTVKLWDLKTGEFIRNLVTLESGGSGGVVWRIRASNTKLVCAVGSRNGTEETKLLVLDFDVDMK
* = called active by the depositor; . = not tested or not shown.

SMILES	TEAD-YAP inh	MITF inh	GPR151 ag	FBW7 activator
Cc1ccc(N(CC(=O)NC2CC2)S(=O)(=O)c2ccc(F)cc2)cc1	-4	-9	0	0
Cc1ccc2nc(NC(=O)c3ccco3)sc2c1	78*	9	-8	0
CCOC(=O)c1c(C)[nH]c(-c2csc(N)n2)c1C	32*	6	1	0
N/C(=N\OC(=O)c1cccc2ccccc12)c1ccc(Cl)cc1	-8	13	1	2.1*
CCCCC(=O)Nc1sc2c(c1C#N)CCN(C(C)=O)C2	43*	7	0	0
COc1ccc(S(=O)(=O)N2c3ccc(C)cc3C(C)=CC2(C)C)cc1	62*	10	1	0
Fc1ccc(Nc2nc3nonc3nc2Nc2ccccc2F)cc1	83*	-2	3	0
Cc1cc(C(=O)N2CCc3ccccc32)n(-c2ccccc2)n1	35*	3	1	0
c1ccc2c(c1)CCNC2CNCc1ccc2c(c1)OCO2 (stereo unspecified)	10	48	-2	0
COc1cc(/C=C/C(=O)c2ccccc2OC)ccc1OCC#N	58*	10	1	0
COc1cccc(C(=O)Nc2cccc(OC(=O)c3ccc(C)c(S(=O)(=O)N4CCOCC4)c3)c2)c1	36*	12	0	0
COc1ccc(C(=O)Nc2ccccc2C(=O)NC(C(=O)Nc2cccc(C)c2)C(C)C)cc1 (stereo unspecified)	4	14	0	0
CCCC(=O)NC(=S)Nc1cccc([N+](=O)[O-])c1	4	-16	-1	0
COc1ccc(/C=C2/SC(=S)N(CCC(=O)O)C2=O)cc1	58*	1	1	0
Cc1ccc2oc(-c3cccc([N+](=O)[O-])c3)cc(=O)c2c1	19	10	5	0
Cc1ccc(N2CN=c3s/c(=C4\C(=O)Nc5ccccc54)c(=O)n3C2)cc1	10	12	0	0
Cc1ccc(/C(O)=C2/C(=O)C(=O)N(CCN(C)C)C2c2ccncc2)cc1 (stereo unspecified)	0	8	-1	0
COc1cc(Nc2nc(-c3ccc(N4CCOCC4)nc3)nc3nc[nH]c23)cc(OC)c1OC	52*	21	-1	1
OC1CCN(Cc2cccc(Oc3ccccc3)c2)CC1	-8	-1	0	0
COc1ccc(CCNC(=O)c2cnc(Nc3ccc(-n4ccnc4)cc3)s2)cc1	-2	4	1	0
CCCOC(=O)CSC1=C(C#N)C(c2cccc(Cl)c2)CC(=O)N1 (stereo unspecified)	62*	2	0	0
COC(=O)C1CCC(=O)N1S(=O)(=O)c1ccc(C)cc1 (stereo unspecified)	-3	-6	2	0
O=C(Cc1ccccc1)c1ccc(O)cc1O	-5	12	1	0
COc1ccc(OC)c(C(=O)NC(C)c2cnn(-c3ccccc3C)c2C)c1 (stereo unspecified)	-11	0	0	0
CN1CCN(c2ccc(-c3nc4ccc(C(=O)NCCO)cc4s3)cc2)CC1	67*	-7	-1	0
SMILES	TEAD-YAP inh	MITF inh	GPR151 ag	FBW7 activator
Cc1sc(NC(=O)CN(C(=O)c2ccccc2)C2CCCCC2)c(C(N)=O)c1C	36*	10	-1	0
CCOc1cccc2c1NC(c1ccc(C(=O)O)cc1)C1CC=CC21 (stereo unspecified)	-8	59*	0	-2
O=C(NCc1cccc(C(F)(F)F)c1)C1CCN(c2ccc(Nc3ccccc3)nn2)CC1	-1	1	1	0
COc1cc(/C=c2/sc3nc4ccccc4n3c2=O)ccc1OC(C)C(=O)O (stereo unspecified)	11	13	-1	0
Cc1ccc(-c2nc(-c3ccccn3)no2)c(Cl)c1	98*	7	-11	0
COC1COC(=O)[C@@H](C)NC(=O)C/C=C/[C@H](C)[C@@H](OC)COC(=O)C/C=C/[C@@H]1C (stereo partly specified)	.	-3	1	0
CS(=O)(=O)c1cccc(S(=O)(=O)N2CCN(Cc3ccccc3)CC2)c1	6	-12	0	0
N#Cc1c(-c2ccco2)cc(C2CC2)nc1N	-18	-8	0	0
O=C(CC1SC(=Nc2ccccc2)N(c2ccccc2)C1=O)Nc1ccccc1C(F)(F)F (stereo unspecified)	-9	-2	-1	0
COc1ccc(NC(=O)/C(C#N)=C\c2ccc(N(C)C)o2)cc1	33*	-16	2	0
COc1ccc(-c2nc(NCCCN3CCCC3=O)c3ncn(-c4ccsc4)c3n2)cc1	58*	-18	-1	0
CC(=O)C1=C(C)NC(SCC(=O)c2ccc(C)c(C)c2)=C(C#N)C1c1ccco1 (stereo unspecified)	9	23	0	1.9*
CC(C)(O)C#Cc1ccc(C(=O)NCc2ccc3c(c2)OCO3)cc1	-10	1	1	0
CNC(=O)c1ccccc1Nc1cc(Nc2ccc(N3CCN(C)CC3)cc2OC)ncc1C(F)(F)F	85*	0	-1	0
CC(C)(C)c1ccc(-c2nc(-c3ccccn3)no2)cc1	96*	9	-9	0
CC1=NN(c2cccc(C(=O)O)c2)C(=O)/C1=C\c1ccccc1O	-25	57*	1	-1
O=C(Nc1ccc(-c2noc(-c3cccc(Cl)c3)n2)cc1)c1ccco1	54*	-10	0	1
CCC1CCc2c(sc(NC(=O)C(Sc3ccccc3)c3ccccc3)c2C#N)C1 (stereo unspecified)	2	12	1	0
COc1ccc(-c2nnc3ccc(SCc4ccc(F)cc4)nn23)cc1OC	4	-9	4	0
COC(=O)c1ccc(C(=O)OC)c(S(=O)(=O)Nc2cc(OC)c(Cl)cc2OC)c1	45*	10	-2	0
Oc1c(Cl)cc(CN2CCCC2)c2cccnc12	93*	113*	-1	-1
Nn1c(CSc2nc3ccccc3o2)nnc1CSc1nc2ccccc2o1	4	0	-1	0
O=C(Nc1cc(C(F)(F)F)ccc1Cl)c1ccc(Cl)c([N+](=O)[O-])c1	45*	2	-1	0
N#Cc1cc2cc3c(cc2nc1NCCNC(=O)c1ccncc1)OCO3	7	-12	-1	0
CCN(CC)C(=O)C1CCN(S(=O)(=O)c2ccc3c(c2)CC(C)N3C(=O)C2CC2)CC1 (stereo unspecified)	14	6	1	0
SMILES	TEAD-YAP inh	MITF inh	GPR151 ag	FBW7 activator
Cc1ccc(OCCOc2ccc(/C=C3/C(=N)N4N=C(c5ccccc5C)SC4=NC3=O)cc2)cc1	12	5	-1	0
C=CCN1C(=O)/C(=C/c2ccc(OC(C)=O)c(OCC)c2[N+](=O)[O-])SC1=S	37*	21	0	-1
N[C@H](Cc1cccc(F)c1)c1nc2ccc(-c3cn[nH]c3)cc2c(=O)[nH]1	68*	8	1	-1
Cc1nc2sccn2c1CN1CCCC(N(C)CCc2ccccc2)C1 (stereo unspecified)	43*	-1	1	0
COc1ccccc1N(C=O)/C=C1\Sc2ccccc2C1=O	55*	0	-2	0
CS(=O)(=O)Nc1cccc(-c2cnc3c(Nc4ccc5[nH]ccc5c4)nccn23)c1	90*	18	-1	0
Cc1ccc(/C=C2\SC(=S)N(CCCC(=O)Nc3cccnc3)C2=O)cc1	34*	-2	1	0
COc1ccc(C(=O)Nc2nn3c(-c4ccco4)nnc3s2)cc1OC	-2	-7	0	0
